Among all 48,000 compounds or so, about 13,000 (27%) showed an effect of 50% or more. Some of the results follow.
System: Wolbachia pipientis
Test: Anti-Wolbachia Cell-Based Screen
Format: functional
Set-up: scale not given: in the data most compounds retested in dose-response had high values
Details: 5 µM

| Compound | Percent Effect [%] |
| --- | --- |
| CCOc1cccc2c1OCC(=O)N(c1ccc3c(c1)OCO3)C2 | 112.1 |
| CCn1c(C2CCN(C(=O)c3ccc4cc[nH]c4c3)CC2)n[nH]c1=O | 3.076 |
| Cc1nnc(NCC(c2ccco2)N(C)C)c(C#N)c1C (stereo not drawn) | 0.3665 |
| CN(C)C(C(=O)N1CC(Oc2ccccc2F)C1)c1ccc(F)cc1 (stereo not drawn) | 10.57 |
| CCN(CC1CCCO1)C(=O)Nc1ccc(F)cc1OC (stereo not drawn) | -0.9971 |
| CC(C)CN1CCCn2nc(CNC(=O)c3cccnc3O)cc2C1 | -4.035 |
| CCc1nc(C(=O)N2CCOCC2CC(=O)c2ccccc2)c[nH]1 (stereo not drawn) | -17.76 |
| CCOCc1nn(C)c2c1CN(C(=O)c1ccno1)CC2 | -1.809 |
| CS(=O)(=O)NC1CCCN(C(=O)Nc2cccnc2N2CCCC2)C1 (stereo not drawn) | 111.1 |
| CNc1ncc(CN(C)C(=O)c2ccccc2C2CCNC2)cn1 (stereo not drawn) | -12.29 |
| Cc1ccc(C(=O)N(C)S(C)(=O)=O)cc1Cl | -6.894 |
| CCc1nnc2n1CCN(CCC(=O)Nc1cc(C)on1)C2 | -8.821 |
| COc1cc(N2CC[C@@H]3O[C@@H](c4ccncn4)C[C@H]3C2)ncn1 | -28.63 |
| Cn1cc(C(=O)N[C@H]2CN(Cc3nccs3)[C@@H]3CCCO[C@H]23)cn1.O=C(O)C(F)(F)F | -3.983 |
| Cc1cc(N2CCCCC2Cn2nc(C)cc2C)n2ncnc2n1 (stereo not drawn) | -7.962 |
| Clc1cnccc1N1CCCC2(CCCOC2)C1 (stereo not drawn) | -10.01 |
| NC(=O)c1cc(C2CCCN(CCc3ccc4c(c3)CCO4)C2)n[nH]1 (stereo not drawn) | 94.15 |
| Cc1ccc(C(=O)N2CCO[C@H]3[C@H](OCCN(C)C)CC[C@@H]32)o1.O=C(O)C(F)(F)F | 8.027 |
| CNC(=O)C1(C)CN(Cc2cn(C)c3ccc(F)cc23)CCO1 (stereo not drawn) | 119.3 |
| O=C(Nc1cccc2c1CCCC2)c1cccnc1N1CCCNCC1 | 136.8 |
| Cc1cc(C)cc(C(=O)NCCCC2(C3OCCO3)CCOCC2)c1 | 11.75 |
| COc1ccc(N(C(=O)c2ccccn2)C(C)C)cc1F | 1.663 |
| Cn1cnc(S(=O)(=O)NCCCN2CCCC2)c1Cl | 98.8 |
| Cn1cc(C[C@H]2[C@@H](O)CCN2C(=O)C2CCC2)cn1 | -13.15 |
| O=C(O)c1ncccc1OCC(F)(F)F | 2.885 |
| O=C(C1CCC1)N1CCN(Cc2ccsc2)[C@H]2CS(=O)(=O)C[C@H]21 | -4.22 |

| Compound | Percent Effect [%] |
| --- | --- |
| CO[C@H]1CCN(S(=O)(=O)c2cn(C)cn2)[C@H]1Cc1ccncc1 | -4.113 |
| Cc1cc(=O)n2nc(Oc3cccc(I)c3)sc2n1 | 98.58 |
| CCc1cccc2cc(CNCCOC)c(=O)[nH]c12 | 77.28 |
| O=C(O)c1ccnc(-c2ccnc(N3CCC(F)(F)CC3)n2)c1 | -4.386 |
| c1ccc2c(c1)COC1(CCCCC1)N2 | 87.69 |
| Cc1ccc(C(C(=O)NCCN2CCCCCC2)N(C)C)cc1 (stereo not drawn) | -4.058 |
| O=C(O)C(F)(F)F.O=C1COC2(CCN(c3ccccn3)CC2)CN1 | -3.085 |
| CC(=O)Nn1c(C)cc(CN2CCC(C(=O)N3CCCC3)CC2)c1C | 13.77 |
| Cc1ccc(N(CCC#N)C(=O)CN2CCCC2c2cccs2)cc1 (stereo not drawn) | -26.13 |
| COc1c(F)cc(CN2CCC3(CC2)C(C(=O)O)CC(=O)N3C)cc1Cl (stereo not drawn) | 5.354 |
| O=C(O)C(F)(F)F.c1cncc(-c2ccc3c(c2)C2(CC3)CCN(c3nncs3)CC2)c1 | 7.623 |
| O=C(CN1C(=O)CCNC1=O)N1CCOC(c2ccc(Cl)c(Cl)c2)C1 (stereo not drawn) | 6.471 |
| CN1CCCN(C(=O)c2nc3c(o2)CN(S(C)(=O)=O)C3)CC1 | 89.92 |
| CC/C=C(/C)C(=O)N1CSCC1C(=O)N(C)CCc1ccncc1 (stereo not drawn) | -7.241 |
| COCC(=O)N1CCc2ccc(=O)n(Cc3csc(C)n3)c2CC1.O=C(O)C(F)(F)F | -6.118 |
| Cc1cc(C(=O)N2CCC3(CC(=O)NC3=O)C2)c(-c2ccccc2)o1 (stereo not drawn) | 0.657 |
| CNC(=O)N1CCC2(CC1)C(=O)N(C)c1c(F)cccc12 | 16.38 |
| Cc1nc(CN2CC(CO)Oc3ccccc32)sc1C (stereo not drawn) | -1.227 |
| CC(C)c1noc(C(C)N2CCC(c3nc4ccccc4[nH]3)CC2)n1 (stereo not drawn) | 10.92 |
| COC1CCN(C(=O)Cn2ccc3ccccc32)CC1 | 0.3613 |
| NC(=O)c1cccc(OCCC(=O)NC2CCc3c(F)cccc32)c1 (stereo not drawn) | 3.003 |
| CN(Cc1cccc(C(=O)Nc2ccnn2C)c1)CC1(C)COC1 | 30.85 |
| Cc1nc(CNCc2ccc(OC34CCCN(CC3)C4)cc2)n[nH]1 (stereo not drawn) | 103.3 |
| O=C(c1ccno1)N1CCOC[C@H](Oc2ccccc2)C1 | -14.73 |
| CC(COc1ccccc1)NCc1nc(-c2cccnc2)no1 (stereo not drawn) | -6.485 |
| CC(C)COC1CCN(C(=O)c2cc3ccccc3c(=O)[nH]2)CC1 | -14.3 |

| Compound | Percent Effect [%] |
| --- | --- |
| COc1ccc(NC(=O)C(c2ccc(OC)cc2)N2CCOCC2)cc1 (stereo not drawn) | 109.2 |
| CCNc1cc(N2CCN(C(=O)c3ccc(OC)cc3)CC2)nc(C)n1 | 4.812 |
| Cc1nnc(N2CC[C@H](OCC3CC3)[C@@H](Cc3ccccc3)C2)s1.O=C(O)C(F)(F)F | -12.39 |
| CC(C)(CNC(=O)CCOc1cccc(F)c1)C(N)=O | -11.69 |
| CCNC(=O)C1CCN(c2nccc(C3CCCC3)n2)C1 (stereo not drawn) | -5.882 |
| Cc1cc(C(=O)NC2CCc3c(ccc(=O)n3CC(C)C)C2)no1 (stereo not drawn) | 105.4 |
| O=C1CO[C@H]2CN(S(=O)(=O)c3ccccc3)C[C@H]2N1CC1CCCCC1 | -1.242 |
| CN[C@@H](C)C(=O)N(Cc1cccc(C)c1)Cc1ccccc1OC | 4.64 |
| Cc1ccc2nc3n(c2c1)[C@@H](CNC(=O)c1ccncc1)COC3 | -11.4 |
| CSCC(C)(O)CNc1ncccc1C(F)(F)F (stereo not drawn) | 8.156 |
| c1cn(CC2CCOCC2)c(-c2cc(CN3CCCC3)cs2)n1 | 5.864 |
| CC(C)N1CCN(C)CC1c1nnc2ccc(C(=O)N3CCCC3)cn12 (stereo not drawn) | -1.369 |
| CCC(=O)N1CCCC1C(=O)N1CCC(Cc2ccc(F)cc2)CC1 (stereo not drawn) | 110.1 |
| COCC(=O)N1CC(c2ccnc(Nc3cc(C(F)(F)F)ccn3)n2)C1 | 171.1 |
| c1ccc(-c2nc(CN3CCCC(Cn4cncn4)C3)no2)cc1 (stereo not drawn) | -1.614 |
| Cc1nn(C)c(C)c1C1CCCN1C(=O)c1nccnc1N (stereo not drawn) | 101 |
| O=C(NCCCF)Nc1ccc2nc(N3CCOCC3)oc2c1 | 0.7918 |
| Cc1n[nH]cc1CNc1ccc2c(c1)CN(C(=O)OC(C)(C)C)CC2 | -19.63 |
| Cc1cc(C)n(CCN(C)c2ccc(-c3nc(C4CC4)no3)cn2)n1 | -7.447 |
| CCOc1ccc(C(=O)N(C)C)cc1NC(=O)c1ccsc1 | 9.824 |
| Cn1nc(CN2CCCN(C3CCCC3)CC2)c2c(Cl)cccc21 | 4.033 |
| COc1cc(C(C)=O)ccc1SCC(=O)Nc1cccc(C)n1 | 6.413 |
| CC(=O)N1CCN(C(=O)NCc2ccccc2Cn2ccnc2)CC1 | -14.94 |
| CCN(Cc1ccncc1)C(=O)CCn1c(C)cc2ccccc21 | -6.043 |
| O=C1NCCCC[C@@H]1Nc1ccc(-c2nc(C3CC3)no2)cn1 | -3.27 |
| COCCc1noc(CN2CCCC(Cn3cncn3)C2)n1 (stereo not drawn) | 89.51 |

| Compound | Percent Effect [%] |
| --- | --- |
| Cc1cnn(CCNCc2nc(-c3ccsc3)oc2C)c1 | -10.22 |
| CC1CCN(S(=O)(=O)N2C[C@H](c3ccccc3)[C@@H](N)C2)CC1 | -3.535 |
| COc1ccc(C(=O)NCC(c2cccn2C)N2CCCC2)c(OC)c1 (stereo not drawn) | 6.724 |
| O=C(c1nnn(-c2ccc(C(F)(F)F)cc2)n1)N1CC(O)C1 | 9.515 |
| O=C(NCc1ccccc1CN1CCOCC1)c1ccc(Br)cc1F | -0.3449 |
| Cc1ccc(C(=O)NC2CCN(S(C)(=O)=O)CC2)c(=O)[nH]1 | 87.03 |
| COCCN1CCCCC12CC(=O)N(c1cccc(C#N)c1)C2.O=C(O)C(F)(F)F (stereo not drawn) | 96.19 |
| CN(C)[C@@H]1CN(Cc2ccco2)C[C@@H]2CCCO[C@@H]21.O=C(O)C(F)(F)F.O=C(O)C(F)(F)F | 5.089 |
| CCC(NCc1ccccc1)c1ccccc1OCC(=O)NC (stereo not drawn) | -0.2413 |
| CCCc1cc(C(=O)Nc2nc(SC)ns2)n(C)n1 | 129.6 |
| CCN(C(=O)CN1CCN(CC(C)O)CC1)C1=CCCCC1 (stereo not drawn) | -11.46 |
| COCCN1C[C@@H](C)[C@@]2(COCCN(C(=O)c3cccc(C)n3)C2)C1.O=C(O)C(F)(F)F.O=C(O)C(F)(F)F | -4.007 |
| CCCOc1ccc(OCCN2CCOCS2(=O)=O)cc1 | -1.298 |
| CC(=O)Nn1ccc2c(nnc3c(-c4ccc(F)cc4)cnn32)c1=O | 91.05 |
| Cc1nc(C(C)C)sc1C(=O)N1CCN(C2CCSCC2)CC1 | 90.05 |
| CC(O)CC(C)(C)CNC(=O)Nc1cnn(-c2ccccc2F)c1 (stereo not drawn) | -9.575 |
| CC(C)NC(=O)N(Cc1cc(O)nc2ccccc12)C(C)C | 134.4 |
| NC(=O)COc1ccc(C(=O)N2CCCC(n3ccnc3)C2)cc1 (stereo not drawn) | 96.26 |
| c1cncc(-c2noc(CNc3ncnc4c3CCNCC4)n2)c1 | 1.079 |
| COCc1ncn(Cc2nc(-c3ccc(OC)c(OC)c3)oc2C)n1 | 7.274 |
| CC(C)N1[C@H](Cn2cccn2)C[C@@H]2CN(Cc3ccoc3)CC[C@@H]21.O=C(O)C(F)(F)F.O=C(O)C(F)(F)F.O=C(O)C(F)(F)F | -17.46 |
| COCCN1CCO[C@@H]2CN(C(=O)Cc3cccc(F)c3)CC[C@@H]2C1.O=C(O)C(F)(F)F | 6.529 |
| Cc1nc(CN(C)CC2CCCN2c2cccnn2)oc1C (stereo not drawn) | 2.068 |
| CCN1CCN(C(=O)c2ccc3c(c2)OCC(=O)N3)[C@H]2CS(=O)(=O)C[C@H]21 | -0.2208 |
| Cc1cccc(OCCCN2CCC(N(C)Cc3noc(C)n3)C2)c1 (stereo not drawn) | 112.7 |

Source: ChEMBL document CHEMBL3988442, “University of Dundee, Small-Polar-MMV Screening Library” (2021)
